Rows were chosen to be rich in hits. Some 2.4% of all compounds tested hit in one or more screens of this group.
D2 antag – HTS Assay for Allosteric Antagonists of the Human D2 Dopamine Receptor: Primary Screen for Antagonists; HEK293 TREx D2 cells, calcium flux, dopamine EC80; inhibition, % at 10 µM; 340,000 compounds, 2% hits; in the data active means inhibition above about 30%; inactive means below that, where a call was filed; further: 0% is about no effect
Target sequence (P14416 whole entry, looked up): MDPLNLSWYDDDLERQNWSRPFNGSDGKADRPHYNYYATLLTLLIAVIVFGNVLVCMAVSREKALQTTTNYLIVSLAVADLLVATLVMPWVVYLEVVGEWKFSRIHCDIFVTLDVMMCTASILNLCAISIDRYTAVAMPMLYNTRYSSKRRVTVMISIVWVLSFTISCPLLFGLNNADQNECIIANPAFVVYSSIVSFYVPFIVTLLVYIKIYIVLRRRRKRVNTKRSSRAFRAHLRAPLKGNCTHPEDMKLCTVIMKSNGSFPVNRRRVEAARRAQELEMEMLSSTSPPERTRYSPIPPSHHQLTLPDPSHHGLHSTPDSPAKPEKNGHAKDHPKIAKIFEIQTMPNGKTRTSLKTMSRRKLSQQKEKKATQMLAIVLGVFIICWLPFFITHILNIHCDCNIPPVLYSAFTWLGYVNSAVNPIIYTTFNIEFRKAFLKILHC
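Tetracycline-induced HEK293 TREx cells expressing D2 receptor forced-coupled to calcium signalling, loaded with no-wash calcium dye. Compounds added and calcium flux read 180 s, then dopamine added at EC80 and read a further 180 s.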
D2 ag-1 – HTS Assay for Allosteric Agonists of the Human D2 Dopamine Receptor: Primary Screen for Agonists; AID 485358, 2010; activation, % at 2 µM; 340,000 compounds, 0.53% hits; HEK293 T-REx D2 cells, calcium flux agonist mode; D(2) dopamine receptor (Homo sapiens), P14416;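 active means activation over 3 SD above normal in the single-dose calcium agonist read, cut at about 30% in these data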; further: 0% is about no effect
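Tetracycline-induced HEK293 T-REx cells with force-coupled D2 receptor, plated overnight at 30 C, loaded with no-wash calcium dye. After a 10 s baseline, compound was pin-added and calcium flux read kinetically for 180 s; calcium rises flagged agonists.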
D2 ag-2 – Beta-Arrestin HTS for Positive Allosteric Modulators of the Human D2 Dopamine Receptor: Agonists. activation, % (test concentration not listed). AID 624465, 2012. DiscoveRx PathHunter D2 beta-arrestin, luminescence, 90 min; 100% = 57 uM dopamine signal. D(2) dopamine receptor (Homo sapiens), P14416. 360,000 compounds, 0.084% hits; in the data active means activation above about 40%; inconclusive means between about 15% and that limit
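Agonist mode: compounds alone added to overnight-plated D2 PathHunter cells for 90 min at 37 C, with 57 uM final dopamine (EC100) defining full response. Beta-arrestin recruitment detected by chemiluminescent reagent, read after 1 h at ambient temperature.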
D2 PAM-1 – HTS Assay for Positive Allosteric Modulators of the Human D2 Dopamine Receptor: Primary Screen for Potentiators. D(2) dopamine receptor (Homo sapiens), P14416. HEK293 T-REx D2, calcium flux, EC20 dopamine potentiation. potentiation, % at 10 µM. 340,000 compounds, 0.34% hits;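 active means potentiation over 3 SD above the plate norm, cut at about 30% in these data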; further: 0% is about no effect
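Primary screen. Calcium kinetics in induced HEK293 T-REx D2 cells: compound pre-addition 180 s, EC20 dopamine, 180 s more.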
D2 PAM-2 – Beta-Arrestin HTS for Positive Allosteric Modulators of the Human D2 Dopamine Receptor: Potentiators; D(2) dopamine receptor (Homo sapiens), P14416; DiscoveRx D2 beta-arrestin cells, luminescence, 90 min; 100% = 57 uM dopamine signal; potentiation, % (concentration not given with the values); 360,000 compounds, 0.23% hits; in the data active means potentiation above about 50%; inconclusive means mostly about 30% to 49%
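PathHunter D2 cells, attached overnight at 37 deg C, received compound in DMSO plus dopamine at EC20 (50 nM final) for 90 min at 37 deg C. Beta-arrestin recruitment was read as luminescence after 1 h with detection reagent at ambient temperature.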
* marks the source's active call; other numbers are inactive results; u = inconclusive; x = no result given.

SMILES	D2 antag	D2 ag-1	D2 ag-2	D2 PAM-1	D2 PAM-2
CCOc1ccc(CNC(=O)Cn2c(=O)c3cccn3c3ccc(F)cc32)cc1OC	x	0	x	9	x
CCC(C)NCCOc1cccc(Br)c1 (configuration not stated)	45*	-1	1	-17	-34
CC(N=C1NS(=O)(=O)c2ccccc21)C(=O)NCCCc1ccccc1 (configuration not stated)	x	x	3	x	-37
CC1Cc2cc(/C(O)=C3/C(=O)C(=O)N(CCCn4ccnc4)C3c3ccc(F)cc3)ccc2O1 (configuration not stated)	44*	1	-1	-2	-3
CCCCOC(=O)c1ccc(Nc2ncnc3[nH]ncc23)cc1	x	0	x	12	x
CCN(CC)c1ccc2cc(-c3nc(-c4ccc(OC)cc4)cs3)c(=O)oc2c1	71*	101*	u	-19	25
CCCCN(C(=O)C1CCC(CNS(=O)(=O)c2cccc3nsnc23)CC1)c1ccccc1 (configuration not stated)	x	1	x	12	x
Cc1ccc(NC(=O)CSc2nc3nccnc3c(=O)n2CCc2c[nH]c3ccccc23)cc1	x	0	x	7	x
COc1ccc(NC(=O)N2CCCC(CCC(=O)N(C)CCc3ccccn3)C2)cc1 (configuration not stated)	14	-2	2	17	-5
Cc1ccc(-n2ncc3c(NCCCN4CCOCC4)ncnc32)cc1C	x	0	x	9	x
N#Cc1ccc(CSc2nnc(NC(=O)C3CC(=O)N(c4ccc5c(c4)OCCO5)C3)s2)cc1 (configuration not stated)	-7	0	-4	-1	0
Cc1nc2nc(SCC(=O)NCc3ccccc3)nn2c(C)c1Cc1ccccc1Cl	x	0	x	2	x
COc1cccc(NC(=O)CCSc2nc(-c3ccco3)cc(C(F)(F)F)n2)c1	x	1	x	-3	x
CCSc1nnc2ccc(-c3ccco3)nn12	-10	1	0	37*	-28
COc1ccc(OCc2nnc(SCC(=O)Nc3cccc(Cl)c3)o2)cc1	43*	0	-4	-3	-1
Cc1ccc(SCC(=O)NC(C)(C)C)cc1	37*	0	0	1	-3
COc1ccc(OC)c(-n2nnnc2SCC(=O)Nc2ccccc2OC)c1	31*	8	4	14	-1
COc1ccc(O)c(N)c1	-19	1	x	43*	x
Cc1ccccc1S(=O)Cc1ccc(C(=O)NC2CCN(Cc3ccccc3)CC2)o1 (configuration not stated)	44*	1	-4	-20	-33
COC1=C/C(=C/c2c(O)c(C#N)c3ccccn23)C=CC1=O	33*	2	-2	-3	-7
Cc1ccc2c(c1)sc1nc(-c3cc4cc(Cl)ccc4oc3=O)cn12	x	0	x	2	x
CCc1ccc(NC(=O)Cn2c(=O)c(-c3ccccc3NC(C)=O)nc3ccccc32)cc1	x	-1	x	-27	x
CC(C)OC(=O)c1cccnc1N1CCN(c2ccc(F)cc2)CC1	33*	-2	-3	2	-10
NC(=O)c1nc(-c2ccc(F)c(F)c2)nc2c1[nH]c(=O)n2-c1cccc(Cl)c1	x	0	x	6	x
CCCN1CCN(c2nnc(-n3cccc3C(=O)Nc3ccccc3C(F)(F)F)s2)CC1	x	x	x	-3	x
SMILES	D2 antag	D2 ag-1	D2 ag-2	D2 PAM-1	D2 PAM-2
CCOC(=O)/C(N=Nc1ccc2c(c1)OCO2)=C(\C)O	8	-1	2	119*	4
COc1cccc2[nH]c(C(=O)NCc3ccccc3)cc12	42*	-2	-2	-28	-13
CC(=O)c1ccc(N2CCN(C(=O)C3CCCN(S(=O)(=O)c4ccc(Br)s4)C3)CC2)cc1 (configuration not stated)	x	-1	x	0	x
Cc1cc(C)cc(N(C(=O)c2ccco2)C(C(=O)NC2CCCC2)c2ccncc2)c1 (configuration not stated)	37*	-1	-1	4	8
Cc1ccccc1NC(=O)CSc1nc(-c2ccc(F)cc2)nc2c1Cc1ccccc1O2	x	1	x	-6	x
Cc1cccc(NC(=O)CCNS(=O)(=O)c2ccc3c(c2)CCCC(=O)N3)c1C	x	2	x	1	x
CC(=O)N1c2ccc(S(=O)(=O)N(C)CC(=O)N(Cc3ccccc3)C(C)C)cc2CC1C (configuration not stated)	x	-1	x	2	x
CC(C)CCCN1CCN=C1Nc1ccccc1	39*	0	1	8	-15
Nc1nc2ccc(C(=O)N3CCCCC3)cc2s1	51*	0	1	0	-2
COc1ccccc1CCNC(=O)Cc1c(C)c2cc3c(C(C)(C)C)coc3c(C)c2oc1=O	x	-1	x	9	x
CC(=O)c1cccc(S(=O)(=O)N2CCC(C(=O)OC3CCOC3=O)CC2)c1 (configuration not stated)	43*	1	3	11	0
O=C(NCc1ccccc1CN1CCCC1)c1cccc(S(=O)(=O)N2CCOCC2)c1	49*	0	-3	-14	-35
Nc1nc(NCc2ccco2)nc(N2CCN(Cc3ccccc3)CC2)c1[N+](=O)[O-]	89*	0	-3	-15	-26
C/C(=N\NC(=O)c1c(C)nc2ccccn12)c1ccccc1F	31*	0	-1	-1	-1
CC1CN(CCOc2ccc([N+](=O)[O-])cc2)CC(C)O1 (configuration not stated)	-7	-1	-1	5	-11
O=c1[nH]c(CN2CCN(S(=O)(=O)/C=C/c3ccccc3)CC2)nc2ccccc12	-35	0	0	-7	4
COc1cccc(-n2nnc(-c3nc(-c4ccccc4F)no3)c2C)c1	x	1	x	0	x
COc1ccc(C(C(=O)NCc2ccccc2)N(C(=O)Cn2nnc3ccccc32)c2ccc(F)cc2)cc1 (configuration not stated)	x	1	x	-25	x
OC(COc1ccc(Cl)cc1)CN1CCC(Cc2ccccc2)CC1 (configuration not stated)	22	1	1	-27	-30
CN(Cc1ccccc1)Cc1c[nH]c2ccccc12	35*	-1	-4	-23	-45
Cc1cc(C)c(NC(=O)Cn2c(=O)n(Cc3ccco3)c(=O)c3ccc(C(=O)NC4CCCC4)cc32)c(C)c1	x	-1	x	-2	x
Cc1ccc(C(=O)c2cn(Cc3cc(C)ccc3C)c3nc(C)ccc3c2=O)cc1	x	1	x	6	x
O=[N+]([O-])c1ccc(CNc2ccc(Cl)cc2)s1	96*	-2	11	4	u
COc1ccc(Cl)c(NC(=O)NCCN2CCN(c3ccccc3)CC2)c1	-12	17	-1	-35	-3
Cc1cc(C)c(S(=O)(=O)NCCOc2ccccc2)c(C)c1-n1cnnn1	-30	3	-2	41*	-1
CCOc1ccc(S(=O)(=O)N2CC(=O)Nc3ccccc32)cc1C#N	2	0	-3	-4	-1

High-throughput results (PubChem BioAssay)
